Screening results (PubChem)
Hits are enriched below; roughly 19% of the tested compounds scored in any of these assays.
DT40 TDP1 CPT: DT40-hTDP1 cell growth loss with CPT | AID 686979 | Potency, µM (series often up to 46.2 µM), most hits filed as inhibitors | hit rate 12% among 420,000 | chicken DT40 Tdp1-/-;hTDP1 cells + 20 nM CPT, ATP luminescence, 48 h; also: nearly all actives have a fitted effect of over 55% in size
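Chicken DT40 Tdp1-/- cells complemented with human TDP1, 400 cells/well, exposed to compounds plus 20 nM camptothecin for at least 48 h at 37 C; viability read as ATP content by CellTiter-Glo luminescence.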
HT1080NT lethal: kills 2HG-producing HT-1080-NT fibrosarcoma cells. HT-1080-NT fibrosarcoma viability, CellTiter-Glo ATP luminescence, 48 h. Potency, µM (titrated, usually from 46.1 µM), most hits filed as cytotoxic. hit rate 1.6% among 360,000;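 also: NT is the 2HG producing partner of a matched IDH1 knockdown line; nearly all actives have a fitted effect of over 55% in size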
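Fibrosarcoma NT cells, 750 per well in 5% FBS RPMI, were exposed to compound for 48 hours. Viability: CellTiter-Glo luminescence.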
IL-1B inflam inh: inhibitors of inflammasome signaling (IL-1 beta secretion); hit rate 4.7% among 360,000; THP-1 LPS/ATP IL-1B secretion, AlphaLISA, 16 h; stronger effect = lower value; AID 743279; activity change, % at 57.5 µM; in the data active = activity change below about -50%; inconclusive = mostly about -30% to -49%
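Secreted IL-1B measured by AlphaLISA bead assay after 16 h compound exposure of THP-1 cells; compounds (final up to 57.5 uM) added 1 h before LPS (250 ng/mL) and ATP (1.25 mM) stimulation; lower signal means less secretion.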
HT1080 IDH1KD tx: HT-1080 IDH1 knockdown cell toxicity (counter line). hit rate 2% among 360,000. Potency, µM (titrated, usually from 46.1 µM), actives largely listed as cytotoxic. HT-1080 IDH1 knockdown viability, ATP luminescence, 48 h
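Using the IDH1-knockdown HT-1080 line run in the same batch and compound series as the NT line, viability after 48 h at 37 °C was determined by CellTiter-Glo luminescence and expressed as % activity.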
DT40 TDP1 no CPT: qHTS for Inhibitors of human tyrosyl-DNA phosphodiesterase 1 (TDP1): qHTS in cells in absence of CPT; Potency, µM (top dose mostly 46.2 µM), actives largely listed as inhibitors; hit rate 15% among 420,000; DT40 Tdp1-/- hTDP1 cells, no CPT, ATP luminescence, 48 h; AID 686978, 2013; also: nearly all actives have a fitted effect of over 55% in size
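No-CPT arm: Tdp1-/-;hTDP1 DT40 cells (400/well) plus compounds, incubated ≥48 hr at 37 °C. Readout CellTiter-Glo luminescence.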
A number is an active result; - = inactive; ? = inconclusive; . = not tested or not shown. Unless noted, calls follow the shape of the dose curve; as a rule, active = well fitted curve in the direction sought with a large enough effect; inconclusive = small, poorly fitted or top-dose-only effect, or another doubt; inactive = no such curve, though single readings can be large; an effect the other way counts as inactive or inconclusive.

SMILES | DT40 TDP1 CPT | HT1080NT lethal | IL-1B inflam inh | HT1080 IDH1KD tx | DT40 TDP1 no CPT
Fc1ccc2ncc3c(-c4ccccc4)n[nH]c3c2c1 | - | . | . | . | -
CCCCn1c(SCC(=O)Nc2cc(C)on2)nc2cc(S(N)(=O)=O)ccc21 | - | - | - | - | -
Cc1cnc(NC(=O)C2CC(=O)N(c3cccc(Cl)c3)C2)s1 (stereo not drawn) | 7.31µM | - | - | - | 5.8µM
O=C(Nc1ccccc1C(=O)Nc1ccccc1C(=O)NCc1ccco1)c1ccco1 | 16µM | - | - | - | ?
Cc1ccc(CNc2ncnc3[nH]ncc23)cc1 | ? | - | - | - | ?
Cc1cc(O)c(C(C[N+](=O)[O-])c2ccc(Cl)cc2Cl)c(=O)o1 (stereo not drawn) | 18.4µM | ? | - | ? | 16.4µM
C#CCn1cc[n+](CC(=O)N(C)C)c1 | - | - | - | - | -
Cc1ccc2nc(-c3ccc(NC(=O)CSc4ccccc4)cc3)[nH]c2c1 | 10µM | ? | - | 13µM | 16µM
COc1ccc(-c2noc(CSc3nc4ccccc4c(=O)n3-c3ccc(C)cc3)n2)cc1 | ? | - | - | - | -
CCCN(CC(=O)Nc1ccc(F)c(F)c1F)CC(=O)Nc1c(Cl)cccc1Cl | 10.3µM | - | - | - | 4.11µM
CCOC(=O)C(CC)(CC)C(=O)/C=C/c1ccc(Br)cc1 | ? | ? | -103.5 | ? | 16.4µM
COc1ccc(N(C(=O)c2ccc3c(c2)OCO3)C2C=CS(=O)(=O)C2)c(OC)c1 (stereo not drawn) | - | - | - | - | -
Cc1ccc(NC(=O)Nc2ccc(Cl)cc2)c(Br)c1 | ? | ? | - | ? | 23.1µM
CCCC(=O)NC(=S)Nc1ccc(N2CCN(C(=O)c3cccs3)CC2)cc1 | 16µM | ? | -85 | ? | 15µM
Nc1nc(N)nc(-c2ccc([N+](=O)[O-])o2)n1 | ? | - | - | - | 23.1µM
CCCc1cc(=O)[nH]c(SCC(=O)N2c3ccccc3NC(=O)C2(C)C)n1 | - | - | - | - | -
Cc1ccc(S(=O)(=O)N(CC(=O)NCc2ccncc2)C2CCCCC2)cc1 | 12µM | - | - | - | 9.2µM
COc1ccc2cc(CN(CCc3ccccc3)Cc3nnnn3Cc3ccco3)c(=O)[nH]c2c1 | ? | - | - | - | 16µM
Cc1ccc(C(=O)Nc2ccc(-n3c(C)nc4ccccc4c3=O)cc2)cc1[N+](=O)[O-] | 9.2µM | . | . | . | 7.3µM
CNC(=O)C(=O)Nc1nc(C23CC4CC(CC(C4)C2)C3)cs1 | - | - | - | - | -
CCCN(CCC)S(=O)(=O)c1ccc(C(=O)NNc2nc(-c3ccccc3)c3cc(Br)ccc3n2)cc1 | - | - | - | - | -
CC(C)CC(=O)Nc1ccc(-c2cn3cccnc3n2)cc1 | - | - | - | - | -
Cc1c(C)c2c(OCC(=O)NCc3ccccn3)cc3c(c2oc1=O)CCC(C)(C)O3 | 14.6µM | - | ? | - | 16.4µM
CN(C)c1nc(-c2ccccc2)ncc1S(=O)(=O)c1ccccc1 | - | - | - | - | ?
Cc1ccc(C2CC(=O)n3nc(-c4cccc(C)c4)nc3S2)cc1 (stereo not drawn) | - | . | . | . | -
N#Cc1ccc(OCC(=O)N2CCN(S(=O)(=O)c3cccc(Cl)c3)CC2)cc1 | - | - | - | - | -
N#Cc1ccsc1NC(=O)CN1CCN(c2ccccc2O)CC1 | - | - | - | - | -
Cc1ccc(OCc2cc(C(=O)N3CCN(C4CCCCC4)CC3)no2)cc1C | 16µM | - | - | - | ?
COc1ccc(OC)c(-c2cc(C(=O)NCCc3ccccc3)c3c(-c4ccc(C)cc4)[nH]nc3n2)c1 | 23µM | . | . | . | 13µM
